Assay results as given in the supplement of paper PMC6992640.
Structures can show the parent of a compound that is named as a salt. ± gives the standard deviation of the averaged measurements.

What was measured:
Assay in all cases: cell viability (% of vehicle); higher = less cytotoxic
Settings in all cases: 10 µM; 72 h
HCI01 = system: HCI01 (cells of a triple-negative basal-like breast cancer xenograft)
HCI03 = system: HCI03 (cells of an ER-positive luminal breast cancer xenograft)
HCI09 = system: HCI09 (cells of a triple-negative luminal androgen receptor type breast cancer xenograft)
HCI11 = system: HCI11 (cells of an ER-positive luminal breast cancer xenograft)
HCI13 = system: HCI13 (cells of an ER-positive luminal breast cancer xenograft)
HCI16 = system: HCI16 (cells of a triple-negative basal-like breast cancer xenograft)
UCD52 = system: UCD52 (cells of a triple-negative basal-like breast cancer xenograft)
WHIM2 = system: WHIM2 (cells of a triple-negative basal-like breast cancer xenograft)
WHIM30 = system: WHIM30 (cells of a triple-negative basal-like breast cancer xenograft)
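Also: PDX cells carrying CMV promoter-driven luciferase, viability read as total photon flux per second by IVIS imaging following D-luciferin, vehicle control 0.1% DMSO.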

SMILES | cell viability (HCI01) | cell viability (HCI03) | cell viability (HCI09) | cell viability (HCI11) | cell viability (HCI13) | cell viability (HCI16) | cell viability (UCD52) | cell viability (WHIM2) | cell viability (WHIM30)
OC[C@@H](O)[C@@H](O)[C@H](O)[C@@H](O)CO [D-Sorbitol] | 96 ± 11 | 118 | 107 ± 21 | 91.5 | 109 ± 4.5 | 120 | 96.3 ± 8 | 103 ± 2.6 | 120 ± 21
O=S(=O)(O)NC1CCCCC1 [Cyclamic acid] | 91.4 ± 14 | 118 | 94.4 ± 2 | 91.9 | 58.1 ± 1.3 | 121 | 88.7 ± 18 | 104 ± 13 | 106 ± 5.2
CN1CCc2nc(C(=O)NC3CC(C(=O)N(C)C)CCC3NC(=O)C(=O)Nc3ccc(Cl)cn3)sc2C1.Cc1ccc(S(=O)(=O)O)cc1.O (stereo not drawn) [Edoxaban tosylate monohydrate] | 102 ± 2.5 | 92.1 | 87.2 ± 11 | 91.2 | 109 ± 8.7 | 81.1 | 88.8 ± 16 | 96.4 ± 8.8 | 120 ± 4.4
Nc1ccn([C@@H]2O[C@H](CO)[C@@H](O)C2(F)F)c(=O)n1 [Gemcitabine HCl] | 96.1 ± 22 | 109 | 93 ± 23 | 103 | 89.6 ± 16 | 107 | 133 ± 24 | 75.7 ± 7.1 | 105 ± 14
Cc1nc2n(c(=O)c1CCN1CCC(c3noc4cc(F)ccc34)CC1)CCCC2 [Risperidone] | 133 ± 7.9 | 82.8 | 107 ± 61 | 105 | 118 ± 38 | 107 | 83.8 ± 11 | 86 ± 25 | 128 ± 15
O=C([O-])Cc1ccccc1Nc1c(Cl)cccc1Cl.[Na+] [Diclofenac Sodium] | 94.9 ± 18 | 120 | 81.3 ± 5.4 | 73.9 | 105 ± 26 | 111 | 73.6 ± 8.9 | 90.2 ± 14 | 81.348 ± 0.07
CN(C)CCC(c1ccc(Cl)cc1)c1ccccn1.O=C(O)C=CC(=O)O (stereo not drawn) [Chlorpheniramine Maleate] | 157 ± 40 | 115 | 108 ± 13 | 97 | 178 ± 38 | 126 | 79.7 ± 2.5 | 82.8 ± 11 | 127 ± 12
CC(C)n1c(C=CC(O)CC(O)CC(=O)O)c(-c2ccc(F)cc2)c2ccccc21 (stereo not drawn) [Fluvastatin] | 91.2 ± 13 | 130 | 65.7 ± 18 | 162 | 192 ± 10 | 109 | 59.3 ± 12 | 48.9 ± 2.5 | 139 ± 14
O=c1ccc2ccccc2o1 [Coumarin] | 110 ± 15 | 145 | 99.9 ± 6.8 | 95 | 102 ± 7.2 | 128 | 93.3 ± 14 | 113 ± 4.4 | 114 ± 2.5
O=C(O)c1cc(=O)c2ccccc2o1 [Chromocarb] | 124 ± 23 | 119 | 96.2 ± 1.6 | 78.7 | 71.6 ± 5.2 | 111 | 92.59 ± 0.2 | 103 ± 11 | 85.9 ± 2.8
CN(CCOc1ccc(CC2SC(=O)NC2=O)cc1)c1ccccn1.O=C(O)C=CC(=O)O (stereo not drawn) [Rosiglitazone maleate] | 132 ± 20 | 115 | 94 ± 16 | 90.1 | 107.5 ± 0.5 | 99.6 | 105 ± 7.2 | 156 ± 25 | 136 ± 25
CCCCS(=O)(=O)NC(Cc1ccc(OCCCCC2CCNCC2)cc1)C(=O)O.Cl.O (stereo not drawn) [Tirofiban hydrochloride monohydrate] | 119 ± 1.7 | 123 | 107 ± 8.2 | 106 | 135 ± 8.5 | 101 | 91.9 ± 7.1 | 99.1 ± 24 | 113 ± 22
N=C(NCCCCCCNC(=N)NC(=N)Nc1ccc(Cl)cc1)NC(=N)Nc1ccc(Cl)cc1 [Chlorhexidine digluconate] | 77.9 ± 12 | 118 | 60.1 ± 19 | 76 | 68.6 ± 2 | 112 | 98.5 ± 24 | 48.8 ± 1.5 | 103 ± 6
CCCCOc1cc(C(=O)OCCN(CC)CC)ccc1N.Cl [Oxybuprocaine HCl] | 162 ± 33 | 99.6 | 83.9 ± 11 | 88.8 | 95.5 ± 34 | 149 | 90 ± 31 | 126 ± 24 | 189 ± 3.2
Nc1nc(=O)c2c(CCc3ccc(C(=O)NC(CCC(=O)[O-])C(=O)[O-])cc3)c[nH]c2[nH]1.[Na+].[Na+] (stereo not drawn) [Pemetrexed] | 94.1 ± 3.5 | 102 | 88.7 ± 10 | 92.9 | 105 ± 5.3 | 105 | 93.4 ± 13 | 95.2 ± 9.6 | 130 ± 10
CN(C)CCCC1(c2ccc(F)cc2)OCc2cc(C#N)ccc21.O=C(O)C(=O)O (stereo not drawn) [Escitalopram Oxalate] | 99.8 ± 9.9 | 114 | 97.3 ± 12 | 86.2 | 93.6 ± 18 | 128 | 90.9 ± 5.2 | 87.5 ± 5.9 | 157 ± 21
NCCS(=O)(=O)O [Taurine] | 105 ± 23 | 119 | 101 ± 18 | 86.6 | 61.4 ± 7.8 | 115 | 75.92 ± 0.27 | 109 ± 19 | 115 ± 9.7
O=c1[nH]c(=O)n(C2CCCO2)cc1F (stereo not drawn) | 158 ± 9.9 | 110 | 109 ± 5.2 | 112 | 89.2 ± 7.7 | 143 | 116 ± 20 | 130 ± 13 | 130 ± 0.83
NC1CN(c2c(F)cc3c(=O)c(C(=O)O)cn(C4CC4F)c3c2Cl)CC12CC2.O (stereo not drawn) [Sitafloxacin Hydrate] | 83.3 ± 48 | 95.5 | 111 ± 13 | 90.5 | 116.6 ± 0.93 | 122 | 88.8 ± 9.9 | 95.6 ± 27 | 119 ± 4.7
O=C1OC(C(O)CO)C(O)=C1O (stereo not drawn) [Vitamin C] | 76.9 ± 31 | 111 | 93.6 ± 11 | 84.3 | 90 ± 12 | 108 | 75 ± 3.8 | 113 ± 34 | 135 ± 5.2
Nc1ccc(O)c(C(=O)O)c1 [Mesalamine] | 110 ± 2.2 | 125 | 116 ± 8.1 | 103 | 130 ± 15 | 125 | 105 ± 2.3 | 92 ± 2.1 | 155 ± 27
CCN(CC)C(=O)C(C#N)=Cc1cc(O)c(O)c([N+](=O)[O-])c1 [Entacapone] | 121 ± 8.8 | 159 | 105 ± 2.4 | 80.8 | 98.77 ± 0.41 | 105 | 98.7 ± 14 | 192 ± 14 | 104 ± 7
